This note sets out measurements from PubChem BioAssay (EPA / NIEHS).

Results filed as inconclusive are left out. The source made the active and inactive calls. How the source made its calls: active means hit-call score of the fitted dose curve at least 0.9, where 1 is the maximum; inconclusive means response in the unintended direction; inactive means score below 0.9.

The test in a line: CLD_ACTIN_48hr: CellzDirect (CLD) Gene Expression Assay for Baseline Control (Actin) at 48 hours (AID 2283702). The protocol: CLD_48hr is a cell-based, multiplexed-readout assay that uses hepatocyte, a human liver primary cell, with measurements taken at 48 hours after chemical dosing in a 96-well plate.CLD_ACTIN_48hr is one of 16 assay component(s) measured or calculated from the CLD_48hr assay. It is designed to make measurements of mRNA induction, a form of inducible reporter, as detected with chemiluminescence signals by Quantitative Nuclease Protection Assay (qNPA) technology.Data from the assay component CLD_ACTIN_48hr was analyzed at the endpoint, CLD_ACTIN_48hr, in the positive analysis fitting direction relative to DMSO as the negative control and baseline of activity. Using a type of inducible reporter, gain-of-signal activity can be used to understand changes in the reporter gene as they relate to the gene ACTA1. Furthermore, this assay endpoint can be referred to as a secondary readout, because this assay has produced multiple assay endpoints where this one serves a background control function. To generalize the intended target to other relatable targets, this assay endpoint is annotated to the background measurement intended target family, where subfamily is baseline control.
Human hepatocyte cultures were treated daily for two consecutive days with fresh dosing solutions containing appropriate concentrations of the 320 ToxCast chemicals (chemical identities were blinded to CellzDirect and other ToxCast collaborators), vehicle control (0.2% DMSO), and positive control inducers as summarized in Table 1. Due to the large number of treatment groups and chemicals examined, the ToxCast chemicals were divided into two groups (spanning two independent cultures of hepatocytes from separate donor preparations (Hu778: ToxCast plates 1 and 2; Hu776: ToxCast plates 3 and 4). Each preparation of human hepatocyte cultures was treated with respective vehicle control, medium only control, set of six positive controls/reference chemicals for the five hepatic receptor pathways, and a subset of eight of the ToxCast chemicals (indoxacarb, pyrithiobac-sodium, norflurazon, cyhalofop-butyl, methomyl, thiram, acetochlor, and propiconazole). These replicate data, coupled with internal replicates designed within the blinded ToxCast chemical library, provided additional data to evaluate interindividual differences between hepatocyte preparations and their potential impact on chemical profiles.Cell morphology and integrity were evaluated using phase-contrast microscopy as an indicator of hepatocyte cell health (Tyson & Green, 1987). Cultures for each treatment group (i.e., media, vehicle [0.2% DMSO], positive control inducers [multiple concentrations], and the ToxCast chemicals [multiple concentrations]) were observed and cell morphology was assessed relative to vehicle control cultures at each harvest time point (0, 6, 24, or 48 h). […] Images were evaluated at the conclusion of the study to assess changes in cell integrity and account for the effects of chemical exposure on uncharacteristic changes in concentration-dependent gene expression profiles. The results from these determinations of apparent cytotoxicity were annotated (yes/no) alongside the corresponding qNPA data for reference.At the conclusion of each treatment period, hepatocyte cultures (96-well) were washed with 1 volume of HBSS, lysed by addition of 25 ul ArrayPlate lysis buffer (HTG, Tucson, AZ), and 70 ul/well of Denaturation Oil, denatured by incubation at 95C for 10 min, and frozen at approximately -70C until analysis by nuclease protection assay (qNPA) (Roberts et al., 2007). For qNPA analysis, cell lysates were thawed at 50C for approximately 30 min, qNPA probes were added, and samples were incubated at 95C for 10 min to begin the detection process by denaturing the target RNA, dissociating the duplexes and secondary structure hybridization. At the conclusion of the hybridization period, S1 nuclease reagent was added to each sample to digest all nonprotected nucleotides at 50C for 60-90 min. […]
In the case of `CC[C@H](C)[C@H]1O[C@]2(C=C[C@@H]1C)C[C@@H]1C[C@@H](C/C=C(\C)[C@@H](O[C@H]3C[C@H](OC)[C@@H](O[C@H]4C[C@H](OC)[C@@H](O)[C@H](C)O4)[C@H](C)O3)[C@@H](C)/C=C/C=C3\CO[C@@H]4[C@H](O)C(C)=C[C@@H](C(=O)O1)[C@]34O)O2` (tested in a mixture with another compound), the call was inactive.

For the compound `O=C(O)C(F)(F)C(F)(F)C(F)(F)C(F)(F)C(F)(F)C(F)(F)C(F)(F)F`, the result was inactive.

Take `Cc1cc(C)nc(NC(=O)NS(=O)(=O)c2ccccc2C(=O)OC2COC2)n1`: the result was inactive.

As to `CNC(=O)CSP(=S)(OC)OC`, the result was inactive.

With `O=C(O)CCCOc1ccc(Cl)cc1Cl`, the compound was called inactive.

Take `CNC(=O)Oc1cccc(N=CN(C)C)c1`: the call was inactive.

As for `O=C1c2ccccc2C(=O)N1SC(Cl)(Cl)Cl`, the outcome was inactive.

Turning to `COC(=O)c1ccccc1S(=O)(=O)NC(=O)Nc1nc(C)nc(OC)n1`, the result was inactive.

`CC1(c2ccc(Oc3ccccc3)cc2)OC(=O)N(Nc2ccccc2)C1=O` (stereo not drawn): the compound was called inactive.

`CNC(=O)/C=C(\C)OP(=O)(OC)OC`: the call was inactive.

As to `COP(=O)(OC)OC=C(Cl)Cl`, the compound was called inactive.

Regarding `CCN(CC)C(=O)SCc1ccc(Cl)cc1`, the compound was called inactive.

With `O=C(O)COc1ccc(Cl)cc1Cl`, the call was inactive.

In the case of `O=C(NC(=O)c1c(F)cccc1F)Nc1ccc(OC(F)(F)C(F)OC(F)(F)F)c(Cl)c1` (stereo not drawn), the call was inactive.

Turning to `CCOCN(C(=O)CCl)c1c(C)cccc1CC`, the outcome was inactive.

Turning to `N#Cc1c(Cl)c(Cl)c(Cl)c(C#N)c1Cl`, the result was inactive.

Turning to `O=S(=O)(O)C(F)(F)C(F)(F)C(F)(F)C(F)(F)C(F)(F)C(F)(F)C(F)(F)C(F)(F)F`, the compound was classed as inactive.

Consider `O=[N+]([O-])/N=C1\NCCN1Cc1ccc(Cl)nc1`, for which the result was inactive.

As to `Cc1[nH]c(=O)n(C(C)(C)C)c(=O)c1Cl`, the compound was classed as inactive.

As for `CC(C)N(C(=O)COc1nnc(C(F)(F)F)s1)c1ccc(F)cc1`, the call was inactive.

For the compound `O=[N+]([O-])c1c(Cl)c(Cl)c(Cl)c(Cl)c1Cl`, the compound was called inactive.

In the case of `CNC(=O)Oc1ccccc1OC(C)C`, the compound was classed as inactive.

In the case of `OCCOc1ccccc1`, the call was inactive.

For `CCC(C)(NC(=O)c1cc(Cl)c(C)c(Cl)c1)C(=O)CCl` (stereo not drawn), the compound was called inactive.

For the compound `CC(C)OC(=O)Nc1cccc(Cl)c1`, the compound was classed as inactive.

For `N#CN`, the compound was called inactive.

Take `Oc1cc(Cl)ccc1Oc1ccc(Cl)cc1Cl`: the compound was called inactive.

`CCS(=O)(=O)c1cccnc1S(=O)(=O)NC(=O)Nc1nc(OC)cc(OC)n1`: the call was inactive.
